Screens (PubChem)
Rows were chosen to be rich in hits. Some 0.84% of all compounds tested hit in one or more screens of this group.
PPARg SRC1 recr – agonists of human PPARgamma SRC-1 coactivator recruitment | P37231 | PPARgamma-SRC-1 coactivator recruitment biochemical assay | activation, % at 8 µM | hit rate 0.41% among 200,000 | AID 631; in the data active = activation above about 19%
Target sequence (P37231 whole entry, looked up): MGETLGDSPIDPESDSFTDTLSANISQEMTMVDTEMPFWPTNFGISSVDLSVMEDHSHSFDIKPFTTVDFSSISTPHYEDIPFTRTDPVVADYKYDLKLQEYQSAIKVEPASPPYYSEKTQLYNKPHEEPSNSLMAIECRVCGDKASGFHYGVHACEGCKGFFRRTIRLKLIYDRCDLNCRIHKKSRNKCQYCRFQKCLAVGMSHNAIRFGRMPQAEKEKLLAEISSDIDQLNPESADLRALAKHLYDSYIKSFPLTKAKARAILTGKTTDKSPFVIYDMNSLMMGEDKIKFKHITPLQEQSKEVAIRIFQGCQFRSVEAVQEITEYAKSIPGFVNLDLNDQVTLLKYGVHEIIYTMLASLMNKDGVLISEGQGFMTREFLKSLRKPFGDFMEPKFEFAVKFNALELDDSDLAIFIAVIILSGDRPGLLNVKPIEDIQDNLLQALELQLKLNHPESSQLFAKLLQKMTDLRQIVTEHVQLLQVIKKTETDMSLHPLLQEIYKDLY
TR-FRET SRC-2 ct – flags TR-FRET format artefacts in PPARgamma SRC-2 recruitment agonist screen; TR-FRET ratio at 8 µM; TR-FRET artefact counter-screen; stronger effect = higher value; hit rate 0.4% among 200,000; in the data active = TR-FRET ratio above about 2000
SRC3 TRFRET art – flags TR-FRET format artefacts in PPARgamma SRC-3 recruitment agonist screen; TR-FRET ratio at 8 µM; TR-FRET artefact counter-screen, PPARgamma/SRC-3 format; stronger effect = higher value; hit rate 0.39% among 99,000; AID 1048; in the data active = TR-FRET ratio above about 2000
PPARg SRC2 recr – agonists of SRC-2 recruitment by human PPARgamma; P37231; PPARgamma LBD-SRC-2 recruitment, biochemical; activation, % at 8 µM; hit rate 0.34% among 200,000; AID 1032
PPARg SRC3 recr – agonists of human PPARgamma SRC-3 coactivator recruitment. P37231. biochemical PPARgamma/SRC-3 coactivator recruitment assay. activation, % at 8 µM. hit rate 0.26% among 200,000. AID 731; in the data active = activation above about 23%
SRC1 TRFRET art – TR-FRET artefact, counter-screen to PPARgamma/SRC-1 agonist assay. TR-FRET ratio at 8 µM. hit rate 0.34% among 99,000. TR-FRET detection artefact counter-screen, emission ratio; stronger effect = higher value; in the data active = TR-FRET ratio above about 2300
PPARg SRC2 ag – confirmation of agonists of SRC-2 recruitment by human PPARgamma | shares compounds with PPARg SRC3 recr | biochemical SRC-2 recruitment by PPARgamma | activation, % at 8 µM | hit rate 52% among 790
PPARg SRC1 ag – confirmation of agonists of SRC-1 recruitment by human PPARgamma; hit rate 43% among 790; shares compounds with PPARg SRC3 recr; activation, % at 8 µM; AID 1300; PPARgamma–SRC-1 coactivator recruitment biochemical assay; in the data active = activation above about 20%
PPARg SRC3 conf – confirmation of agonists of SRC-3 recruitment by human PPARgamma. shares compounds with PPARg SRC3 recr. biochemical PPARgamma-SRC-3 coactivator recruitment, agonist mode. activation, % at 8 µM. hit rate 29% among 790. AID 1301; in the data active = activation above about 24%
A number is an active result; n = inactive; x = no result shown. Rule as the data show it, unless noted: active = activation above about 22%; inactive = the rest.

SMILES	PPARg SRC1 recr	TR-FRET SRC-2 ct	SRC3 TRFRET art	PPARg SRC2 recr	PPARg SRC3 recr	SRC1 TRFRET art	PPARg SRC2 ag	PPARg SRC1 ag	PPARg SRC3 conf
CCOc1cc(CNc2ccc(N3CCCCC3)cc2)cc(Br)c1OCC(=O)NC(C)(C)C	n	n	n	n	n	n	x	x	x
Cn1c(=O)cc(SCC(=O)NCCCN2CCN(c3ccccc3F)CC2)c2ccccc21	90	4083	x	92	125	x	52	34	36
COc1ccc(C)cc1-n1nnnc1SCC(=O)c1ccc2c(c1)OCCO2	n	3766	x	n	n	x	x	x	x
CCOC(=O)C1CCN(C(=O)CSc2cc(=O)n(CC)c3ccccc23)CC1	44	2661	x	53	62	x	40	27	27
CCc1cccc(NC(=S)N(CCCN2CCOCC2)C(C)c2cc3cccc(OC)c3o2)c1 (stereo unspecified)	n	n	n	n	n	n	x	x	x
Cc1ccc2[nH]c3c(=S)nc[nH]c3c2c1	23	2733	2834	38	n	n	n	n	n
CCCCNC(=O)C1CCN(c2nc(OC)nc(OC)n2)CC1	n	n	x	n	n	x	x	x	x
CCNC(=O)c1ccccc1SCc1ccccc1	n	n	n	n	n	n	x	x	x
CC(Nc1ccc(Cl)cc1)c1cc(Cl)ccc1O (stereo unspecified)	n	n	x	n	n	x	x	x	x
COC(=O)c1c(NC(=O)COC(=O)c2ccc(C)s2)sc2c1CCCCC2	n	n	n	n	n	n	x	x	x
CCCSc1nc2c(c(=O)[nH]c(=O)n2C)n1C	21	n	x	n	n	x	n	n	n
Cc1cc2cc(CNS(=O)(=O)c3ccc4ccccc4c3)ccc2n1C	n	3303	x	n	37.8	x	104.2	78.6	65.4
COc1ccc(CSCC(=O)N/N=C/c2ccc(OCC(=O)NCc3ccco3)cc2)cc1	n	n	x	n	n	x	x	x	x
O=C(c1ccccc1)N1CCSc2sccc2C1=O	n	2115	2052	29	n	2582	39	32	24
CCn1c(=O)cc(SCC(=O)NCc2ccc(C)cc2)c2ccccc21	50.0	3248	x	70.2	75.6	x	51.3	33.9	31.8
CSc1nc2ccc3nc(NC(=O)c4ccc(Cl)s4)sc3c2s1	n	n	x	n	n	x	x	x	x
O=C(Cc1ccccc1)Nc1nnc(-c2ccco2)s1	36.8	2292	x	31.5	36.8	x	30.6	24.2	n
CCCC1O[C@@H]2C[C@H]3[C@@H]4CCC5=CC(=O)C=C[C@]5(C)[C@H]4[C@@H](O)C[C@]3(C)[C@]2(C(=O)CO)O1 (stereo partly specified)	n	n	n	n	n	n	x	x	x
CCCCCCCC(=O)N/N=C/c1cccnc1	20	n	x	n	n	x	n	n	n
CCC(=O)Nc1cccc(-c2nc3ccccc3c(=O)o2)c1	19	n	x	n	n	x	n	n	n
CCn1c(=O)c(=O)[nH]c2cc(C(=O)Nc3ccc(S(=O)(=O)N4CCCC4)cc3)ccc21	n	n	x	n	26	x	n	n	n
CCN1CCN(C(=O)CSc2cc(=O)n(CC)c3ccccc23)CC1	23	2006	x	44	41	x	26	n	n
CCn1c(CCNC(=O)c2cccs2)n[nH]c1=S	n	n	n	n	n	n	x	x	x
Cc1[nH]c2ccccc2c1SCC(=O)N1CCC(C)CC1	n	n	n	n	n	n	x	x	x
CC(=O)C1=C(O)C(=O)N(c2ccc(C)cc2)C1c1ccccn1 (stereo unspecified)	n	n	x	n	n	x	x	x	x
SMILES	PPARg SRC1 recr	TR-FRET SRC-2 ct	SRC3 TRFRET art	PPARg SRC2 recr	PPARg SRC3 recr	SRC1 TRFRET art	PPARg SRC2 ag	PPARg SRC1 ag	PPARg SRC3 conf
CCn1cc(CNC(=O)c2cc(-c3cc(OC)ccc3OC)nc3ccccc23)c(C)n1	n	n	n	n	n	n	x	x	x
CCCCNC(=O)CSc1cc(=O)n(C)c2ccccc12	33	2320	x	41	43	x	31	20	n
O=C1N=c2ccccc2=C1c1sc(=S)n(NC(=O)c2cccc(O)c2)c1O	22	n	2060	n	n	n	35	27	n
CCn1c(=O)cc(SCC(=O)N2CCN(c3ccccn3)CC2)c2ccccc21	39	2505	2355	35	n	3018	50	34	34
c1coc(-c2nnc3sc(Cc4cccs4)nn23)c1	n	n	x	n	n	x	x	x	x
CCOC(=O)C1CCN(C(=O)NS(=O)(=O)c2ccc(C)cc2)CC1	n	n	n	n	n	n	x	x	x
O=C(O)c1ccc2c3c(cccc13)C(=O)N(c1ccccc1)C2=O	n	n	n	n	n	n	x	x	x
CC(=O)N1C(=O)/C(=C2\SC(=S)N(NS(=O)(=O)c3ccc(C)cc3)C2=O)c2ccccc21	n	n	n	n	n	n	x	x	x
Nc1c(C(=O)Nc2ccc(F)cc2)sc2nc(-c3ccco3)ccc12	n	n	x	n	n	x	x	x	x
Cc1onc(-c2ccccc2Cl)c1C(=O)Nc1ccc(F)c(F)c1	n	n	x	n	n	x	x	x	x
O=C(N/N=C/c1cccs1)c1ccc(NC(=O)c2ccccc2Cl)cc1	n	n	n	n	n	n	x	x	x
Cc1cc2c(N=O)c(NO)ccc2[nH]1	n	n	x	n	30	x	n	n	n
O=c1c2oc3ccccc3c2[nH]c(=S)n1-c1ccc(F)cc1	n	2177	2296	26	n	2641	n	n	n
CCc1cc2c(=O)n(-c3ccccc3)c(=S)[nH]c2s1	27	2026	x	37	41	x	31	25	n
CCN(CC)c1ccc(NC(=O)CSc2nnc(N)s2)cc1C	20	n	x	n	n	x	n	n	n
CN1CCC/C1=C/C=C1\SC(=S)NC1=O	n	n	n	24.3	n	n	n	n	n
Cc1nn(C)c(C)c1NC(=O)CSc1nc(-c2ccccc2Cl)nc2c1cnn2-c1ccccc1	19	n	x	n	n	x	n	n	n
COc1cc(NC(=O)CCCl)cc(-n2cnnn2)c1	n	n	n	n	n	n	x	x	x
C=CCn1c(-c2csc(-c3ccc(OC)c(OC)c3)n2)n[nH]c1=S	n	2116	n	23	n	n	n	n	n
CSc1c(SCc2ccccc2)cnn(-c2ccccc2)c1=O	24	n	2060	27	n	2714	50	36	33
COc1ccccc1Nc1nc(C)cc(=O)[nH]1	n	n	x	n	n	x	x	x	x
N#C/C(=C\c1ccc(N2CCOCC2)o1)C(=O)NCC1CCCO1 (stereo unspecified)	20.5	2010	n	n	n	n	n	n	n
COc1ccc(-c2nnc(Nc3ccc(S(=O)(=O)Nc4nccs4)cc3)c3ccccc23)cc1	55.1	n	n	n	46.5	n	35.3	25.1	24.0
Cc1sc(NC(=S)Nc2ccc(F)cc2)c(C(N)=O)c1C	25.2	n	n	n	n	n	26.5	n	n
Cc1cccc(S(=O)(=O)C(C#N)c2nc3ccccc3nc2N2CCCC2)c1 (stereo unspecified)	19	n	x	n	n	x	n	n	n
COC(=O)c1cc(Br)c(=O)n(-c2nccs2)c1	37.0	2990	x	56.6	73.6	x	22.4	n	n
